PubChem BioAssay (EPA / NIEHS)
Values joined by “and” are separate entries in the source; they are usually repeats but may differ in a detail not shown here. Identical values can stand only once. Some compounds were tested as several samples or in several runs, with calls that do not always agree. Active and inactive are the calls of the source. The calls were made as follows: active = hit-call score of the fitted dose curve at least 0.9, where 1 is the maximum; inactive = score below 0.9.

Key:
Conditions in all cases: mRNA level, 48 h; actives raise or lower the signal
[1] = read-out: solute carrier (SLCO1B1), SLCO1B1 (gene 10599); experiment: LTEA_HepaRG_SLCO1B1: Life Technologies and Expression Analysis (LTEA) Assay for solute carrier (SLCO1B1) using HepaRG (AID 2283530)
Outline: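 Gain or loss of SLCO1B1 mRNA is fitted against the 0.5% DMSO vehicle in human HepaRG liver cells treated 48 h at up to 100 uM in half-log steps. Expression comes from qRT-PCR normalized to endogenous controls.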

[2] = read-out: sulfotransferase 2A1 (SULT2A1), SULT2A1 (gene 6822); experiment: LTEA_HepaRG_SULT2A1: Life Technologies and Expression Analysis (LTEA) Assay for sulfotransferase 2A1 (SULT2A1) using HepaRG (AID 2283531)
Outline: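 Cells were plated and cultured 48 h, switched to serum-free induction medium, then dosed in duplicate for 48 h (8 concentrations, max 100 uM). RNA was isolated and SULT2A1 expression measured by qRT-PCR; gain or loss of signal fitted relative to DMSO.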

[3] = read-out: Transforming Growth Factor (TGFA), TGFA (gene 7039); experiment: LTEA_HepaRG_TGFA: Life Technologies and Expression Analysis (LTEA) Assay for Transforming Growth Factor (TGFA) using HepaRG (AID 2283532)
Outline: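 Gene expression of TGFA was quantified by qRT-PCR after human HepaRG cells were treated for 48 h with test chemicals (eight concentrations, highest 100 uM, 0.5% DMSO). Activity in either direction was fitted relative to DMSO.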

[4] = read-out: Transforming Growth Factor (TGFB1), TGFB1 (gene 7040); experiment: LTEA_HepaRG_TGFB1: Life Technologies and Expression Analysis (LTEA) Assay for Transforming Growth Factor (TGFB1) Transporter using HepaRG (AID 2283533)
Outline: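 Expression change of TGFB1 in human HepaRG cells is measured after a 48 h chemical exposure, up to 100 uM in 0.5% DMSO vehicle. Curves are fitted in both directions relative to the DMSO baseline.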

TIMP1, TIMP1 (gene 7076) = experiment: LTEA_HepaRG_TIMP1: Life Technologies and Expression Analysis (LTEA) Assay for TIMP1 using HepaRG (AID 2283534);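 as to outcome: TaqMan qRT-PCR signal normalized to ACTB GAPDH and POLR2A housekeeping genes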
Outline: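 We dosed human liver HepaRG cultures for 48 hours with up to 100 uM test chemical and measured TIMP1 expression by qRT-PCR. Activity in either direction is fitted relative to the 0.5% DMSO vehicle.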

[5] = read-out: Tumor necrosis factor receptor 1 (TNFRSF1A), TNFRSF1A (gene 7132); experiment: LTEA_HepaRG_TNFRSF1A: Life Technologies and Expression Analysis (LTEA) Assay for Tumor necrosis factor receptor 1 (TNFRSF1A) using HepaRG (AID 2283535)
Outline: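 Expression of TNFRSF1A in human HepaRG liver cells was measured by qRT-PCR 48 h after chemical dosing (maximum 100 uM). Bidirectional curve fitting used 0.5% DMSO as baseline.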

[6] = read-out: Thyroid Hormone Responsive (THRSP), THRSP (gene 7069); experiment: LTEA_HepaRG_THRSP: Life Technologies and Expression Analysis (LTEA) Assay for Thyroid Hormone Responsive (THRSP) using HepaRG (AID 2283536)
Outline: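 Cell model: human HepaRG, approx. 100,000 cells/well, 0.5% DMSO vehicle. Exposure lasts 48 h; phenobarbital 1 mM serves as induction positive control. Gene expression is measured by qRT-PCR against three endogenous control genes.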

[7] = read-out: Cellular tumor antigen p53 (Homo sapiens) (UniProt P04637); experiment: LTEA_HepaRG_TP53: Life Technologies and Expression Analysis (LTEA) Assay for Tumor Protein P53 (TP53) using HepaRG (AID 2283537)
Outline: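 Gain or loss of TP53 mRNA signal is scored relative to 0.5% DMSO after 48 h chemical treatment of HepaRG liver cells, tested in duplicate at eight half-log concentrations up to 100 uM.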

[8] = read-out: UDP glucuronosyltransferase (UGT1A1), UGT1A1 (gene 54658); experiment: LTEA_HepaRG_UGT1A1: Life Technologies and Expression Analysis (LTEA) Assay for UDP glucuronosyltransferase (UGT1A1) using HepaRG (AID 2283538)
Outline: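 mRNA induction or loss of UGT1A1, by TaqMan qRT-PCR, in duplicate HepaRG wells after 48 h exposure to half-log dilutions topping at 100 uM; DMSO (0.5%) served as baseline.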

[9] = read-out: UDP glucuronosyltransferase (UGT1A6), UGT1A6 (gene 54578); experiment: LTEA_HepaRG_UGT1A6: Life Technologies and Expression Analysis (LTEA) Assay for UDP glucuronosyltransferase (UGT1A6) using HepaRG (AID 2283539)
Outline: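 Endpoint is UGT1A6 transcript induction or loss in a human liver cell line, quantified by TaqMan qRT-PCR 48 h after dosing. Concentrations ran from 100 uM downward in half-log steps in 0.5% DMSO; activity was fitted in both directions versus vehicle.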

Chain of Cellular tumor antigen p53 (Homo sapiens) (P04637 whole entry, looked up): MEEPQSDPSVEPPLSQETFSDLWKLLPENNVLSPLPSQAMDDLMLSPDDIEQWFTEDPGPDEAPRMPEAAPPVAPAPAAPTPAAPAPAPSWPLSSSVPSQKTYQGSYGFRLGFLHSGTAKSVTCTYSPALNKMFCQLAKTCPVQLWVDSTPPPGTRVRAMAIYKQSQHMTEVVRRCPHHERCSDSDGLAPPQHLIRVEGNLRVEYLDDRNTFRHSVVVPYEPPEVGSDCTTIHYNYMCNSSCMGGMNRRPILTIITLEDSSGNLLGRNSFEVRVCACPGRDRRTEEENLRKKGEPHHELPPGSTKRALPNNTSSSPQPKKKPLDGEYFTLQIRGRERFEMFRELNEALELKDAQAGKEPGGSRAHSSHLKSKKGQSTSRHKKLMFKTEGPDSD

CC(C)(C)C(O)/C(=C\c1ccc(Cl)cc1Cl)n1cncn1 (stereo not drawn)
AC50 [1]: 69 µM (active)
AC50 [2]: 35.2 µM (active)
outcome [3]: inactive
outcome [4]: inactive
AC50 (TIMP1, TIMP1 (gene 7076)): 69.2 µM (active)
outcome [5]: inactive
outcome [6]: inactive
outcome [7]: inactive
AC50 [8]: 69.2 µM (active)
AC50 [9]: 36.4 µM (active)

OCCOc1ccccc1
outcome [1]: inactive
outcome [2]: inactive
outcome [3]: inactive
outcome [4]: inactive
outcome (TIMP1, TIMP1 (gene 7076)): inactive
outcome [5]: inactive
outcome [6]: inactive
outcome [7]: inactive
outcome [8]: inactive
outcome [9]: inactive

O=S1OCC2C(CO1)C1(Cl)C(Cl)=C(Cl)C2(Cl)C1(Cl)Cl (stereo not drawn)
AC50 [1]: 20.8 µM (active)
AC50 [2]: 91.7 µM (active)
outcome [3]: inactive
AC50 [4]: 72.1 µM (active)
outcome (TIMP1, TIMP1 (gene 7076)): inactive
outcome [5]: inactive
AC50 [6]: 41.7 µM (active)
AC50 [7]: 70.2 µM (active)
outcome [8]: inactive
outcome [9]: inactive

CCN(CC)C(=O)SCc1ccc(Cl)cc1
outcome [1]: inactive
outcome [2]: inactive
outcome [3]: inactive
outcome [4]: inactive
outcome (TIMP1, TIMP1 (gene 7076)): inactive
outcome [5]: inactive
outcome [6]: inactive
outcome [7]: inactive
outcome [8]: inactive
outcome [9]: inactive

CC(C)(C)C(O)C(Oc1ccc(Cl)cc1)n1cncn1 (stereo not drawn)
outcome [1]: inactive
outcome [2]: inactive
outcome [3]: inactive
outcome [4]: inactive
outcome (TIMP1, TIMP1 (gene 7076)): inactive
outcome [5]: inactive
AC50 [6]: 35.3 µM (active) and 36 µM (active) and 27.9 µM (active)
AC50 [7]: 0.354 µM (active)
outcome [7]: inactive
AC50 [8]: 3.12 µM (active) and 2.49 µM (active) and 3.05 µM (active)
AC50 [9]: 0.381 µM (active)
outcome [9]: inactive

CC1(c2ccc(Oc3ccccc3)cc2)OC(=O)N(Nc2ccccc2)C1=O (stereo not drawn)
AC50 [1]: 30.6 µM (active)
AC50 [2]: 32.5 µM (active)
AC50 [3]: 8.82 µM (active)
outcome [4]: inactive
outcome (TIMP1, TIMP1 (gene 7076)): inactive
outcome [5]: inactive
AC50 [6]: 24.1 µM (active)
AC50 [7]: 12.9 µM (active)
outcome [8]: inactive
AC50 [9]: 50.2 µM (active)

CNC(=O)Oc1ccccc1OC(C)C
outcome [1]: inactive
outcome [2]: inactive
outcome [3]: inactive
outcome [4]: inactive
outcome (TIMP1, TIMP1 (gene 7076)): inactive
outcome [5]: inactive
outcome [6]: inactive
outcome [7]: inactive
AC50 [8]: 0.633 µM (active)
outcome [9]: inactive

O=[N+]([O-])c1c(Cl)c(Cl)c(Cl)c(Cl)c1Cl
outcome [1]: inactive
outcome [2]: inactive
outcome [3]: inactive
outcome [4]: inactive
outcome (TIMP1, TIMP1 (gene 7076)): inactive
outcome [5]: inactive
outcome [6]: inactive
outcome [7]: inactive
AC50 [8]: 17.2 µM (active)
outcome [9]: inactive

O=S(=O)(O)C(F)(F)C(F)(F)C(F)(F)C(F)(F)C(F)(F)C(F)(F)C(F)(F)C(F)(F)F
AC50 [1]: 93.1 µM (active) and 79 µM (active) and 77.6 µM (active)
outcome [1]: inactive
AC50 [2]: 7.51 µM (active) and 83 µM (active) and 85.1 µM (active)
outcome [2]: inactive
AC50 [3]: 50 µM (active) and 16.7 µM (active) and 48 µM (active)
AC50 [4]: 48 µM (active)
outcome [4]: inactive
outcome (TIMP1, TIMP1 (gene 7076)): inactive
outcome [5]: inactive
AC50 [6]: 34.2 µM (active) and 45.8 µM (active) and 60 µM (active)
outcome [6]: inactive
AC50 [7]: 50 µM (active) and 48 µM (active)
AC50 [8]: 12.9 µM (active) and 11.5 µM (active) and 11.9 µM (active)
AC50 [9]: 89.2 µM (active) and 47 µM (active)
outcome [9]: inactive

Oc1ccc(Cl)cc1Cc1ccccc1
AC50 [1]: 81.5 µM (active)
outcome [1]: inactive
outcome [2]: inactive
outcome [3]: inactive
outcome [4]: inactive
outcome (TIMP1, TIMP1 (gene 7076)): inactive
outcome [5]: inactive
AC50 [6]: 78.1 µM (active) and 50.5 µM (active) and 87.7 µM (active)
outcome [7]: inactive
outcome [8]: inactive
AC50 [9]: 81.1 µM (active)
outcome [9]: inactive

CCC(C)(NC(=O)c1cc(Cl)c(C)c(Cl)c1)C(=O)CCl (stereo not drawn)
AC50 [1]: 75.8 µM (active)
AC50 [2]: 79.5 µM (active)
outcome [3]: inactive
AC50 [4]: 75.6 µM (active)
outcome (TIMP1, TIMP1 (gene 7076)): inactive
AC50 [5]: 90.6 µM (active)
AC50 [6]: 95.3 µM (active)
outcome [7]: inactive
AC50 [8]: 12.4 µM (active)
AC50 [9]: 80.3 µM (active)

COc1nn(CSP(=S)(OC)OC)c(=O)s1
outcome [1]: inactive
outcome [2]: inactive
outcome [3]: inactive
outcome [4]: inactive
outcome (TIMP1, TIMP1 (gene 7076)): inactive
outcome [5]: inactive
outcome [6]: inactive
outcome [7]: inactive
AC50 [8]: 15.1 µM (active)
outcome [9]: inactive

Oc1cc(Cl)ccc1Oc1ccc(Cl)cc1Cl
outcome [1]: inactive
outcome [2]: inactive
outcome [3]: inactive
outcome [4]: inactive
AC50 (TIMP1, TIMP1 (gene 7076)): 10.1 µM (active)
outcome (TIMP1, TIMP1 (gene 7076)): inactive
AC50 [5]: 10.1 µM (active)
outcome [5]: inactive
AC50 [6]: 94.7 µM (active)
outcome [6]: inactive
outcome [7]: inactive
outcome [8]: inactive
AC50 [9]: 51 µM (active)
outcome [9]: inactive

O=C1c2ccccc2C(=O)N1SC(Cl)(Cl)Cl
outcome [1]: inactive
outcome [2]: inactive
outcome [3]: inactive
outcome [4]: inactive
outcome (TIMP1, TIMP1 (gene 7076)): inactive
outcome [5]: inactive
outcome [6]: inactive
outcome [7]: inactive
outcome [8]: inactive
outcome [9]: inactive

COP(=S)(OC)Oc1ccc([N+](=O)[O-])cc1
outcome [1]: inactive
outcome [2]: inactive
outcome [3]: inactive
outcome [4]: inactive
outcome (TIMP1, TIMP1 (gene 7076)): inactive
outcome [5]: inactive
outcome [6]: inactive
outcome [7]: inactive
outcome [8]: inactive
outcome [9]: inactive
